Data on 40 sequences can be found in the supplement of paper PMC10681739.

The assay has as its target T1, ETS1 (UniProt P14921).
T1 sequence: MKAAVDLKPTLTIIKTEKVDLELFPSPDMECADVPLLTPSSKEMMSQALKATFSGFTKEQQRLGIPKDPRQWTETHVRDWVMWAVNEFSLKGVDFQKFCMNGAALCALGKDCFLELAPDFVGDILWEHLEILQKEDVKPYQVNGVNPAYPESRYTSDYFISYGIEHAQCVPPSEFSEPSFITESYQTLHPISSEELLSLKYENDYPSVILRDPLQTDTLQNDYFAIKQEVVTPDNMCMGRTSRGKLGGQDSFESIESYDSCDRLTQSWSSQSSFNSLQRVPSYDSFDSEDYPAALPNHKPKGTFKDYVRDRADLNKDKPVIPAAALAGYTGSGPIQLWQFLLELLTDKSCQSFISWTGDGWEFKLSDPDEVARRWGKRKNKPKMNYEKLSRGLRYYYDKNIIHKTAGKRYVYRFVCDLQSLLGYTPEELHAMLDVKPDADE
Kind of assay: ETS1 binding intensity (PBM fluorescence) in presence of RUNX1, normalised to ETS1-only experiment (arbitrary fluorescence units); higher = stronger binding. The settings on record: ETS1 concentration 1 nM; RUNX1 concentration 25 nM. The protocol:
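Cooperative genomic-context PBM: 36-bp genomic probes with neighbouring ETS1 and RUNX1 sites, double-stranded on Agilent 4x180k arrays. Full-length recombinant human ETS1 (1 nM) was incubated alone or with RUNX1 (25 nM) and detected with anti-ETS1 antibody plus Alexa488 secondary. Value is the median fluorescence intensity over 4 replicate spots; the ETS1+RUNX1 data were normalised to the ETS1-only data using probes without RUNX1 sites. The 36-bp variable region sits on the array probe with constant linker/primer flanks that are not printed.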
Consider CCGATGGCGGCGGAACTGTGGTCAGGGCTGCCCTGA, for which the ETS1 binding intensity amounted to 510. GAGCGCAGGACGGAAGCTCGGTGCGGGTGCGGCCTC: the ETS1 binding intensity came out at 938. Consider AGGAGAACTTCCGCCCTTACTATATTACCGCCGGTA, for which the ETS1 binding intensity worked out at 1090. With TAACGCGAGAACTTCCTGCGGGCCACGCCCTCTTTC, the ETS1 binding intensity stood at 462. Next, GTTCTCAGCTTCCTGTTCACAGAGAAACCTCAGACA: 1560.

As for GCAGAAACAGGAAGAGACAGGGCTGACCGCAGCAGG, the ETS1 binding intensity was found to be 6300. For AAACCAGAGAGGAAGTGGCACCACATGGCCAGACTG, the ETS1 binding intensity is 2150. Next, GTCTTGTACCCTAGAGGATGTGGTAGCCCTAAATAA: 2290; TGTTTGTTTCCGAAGATTAGCCAGCCTGCGGTAGAG: 605; CTGCTGACCAAAACAGGATGTGGTCTACACAAAGTG: 36600. Next, GAAGTCACATCCTGTCTGTTGCGGCAGGGCACAGAG: 1520. Next, CCTCGCCCCCTTCCGCACCCACCCCACCGCGCTCCG: 786; TGTGTCACTTCCCTATCTGTTGCGGTTGTTCACTCC: 841. Turning to TCCAGCCCCACCGGAAGTGGATGTGGTTAATCTAGT, the ETS1 binding intensity is 56400.

Regarding GCACCCTTCCTGCTTCCCACAGTGTGGTATAAGAGG, the ETS1 binding intensity was 475.

For GAAGAAGTCAGGAAATGCTGCCGCAGCAGCCAGCCC, the ETS1 binding intensity is 1070. On to GTCCCCCTTCCGGCTGCAGGTTGAGGTTTGGAACCT, for which the ETS1 binding intensity worked out at 560. Next, CCTCCTGGGAACTTCCTGCGGGGGCCGAAGCTGAAG: 660; TCGTGTTCTCTTCCGTTCTGTGGTAGCTTTTTGGTA: 557; CTCTGCCCGCTTCCGCTGGCGGTACCTCAGAGCCGC: 920.

For the sequence ACAAGAGGAAGTGAGTCTACCCATGATGCGGTCACA, the ETS1 binding intensity was determined as 4460. Next, CAGCGGAAGAAAGACCTGCCACCTCCACCACAAAGA: 471. For CTTTCGGGGGCGGAAGTTGCGGTGCATTGTAGGTTC, the ETS1 binding intensity is 20000.

With GAGCCGGAAGTGAAGGAGGGCTTGTGGGAGATGGAG, the ETS1 binding intensity was 3090. For CAGATCCGGCGTGGACGAAGCTCGGGAACCACAACA, the ETS1 binding intensity came to 456. As for CGGGACTTCCTGTCTTCCCTGTTGCGGAGCTCTGAA, the figure is 1830; as for CGTTTGCCTATCTTCCTCCCCACAGAAGCACTCCAT, 399; as for GCTGTTTCCTGCTGATAAAAACACCCCACAACTTCA, 510. As for CCCCTTCATCCGCCTCTCTCTCACCGCGCCGCTCCC, the figure is 330; as for TCCGGAAGTGGCACTGATGGGCGCCTGCGGCGGGGG, 5500; as for CTGCGCTTCCGCTTCACCCGGAGTACAGCGGTCCTG, 713. Next, AATGATTACCTAACAGGAAAACCACATTGGTCATTT: 3100; GGGGCAGGAAGTGGAGGTTTGAAGTGGTTTAGAGTA: 2310. As to TCTGCCGCCAGCCCATCCGCGACCGCATCCAGATCT, the ETS1 binding intensity was 653. As for TCCAAGGCGGAAAAAACCCGCCCTAAACCGCACCCC, the figure is 1040. On to CTTCCCTTGCCCCGGAAAAGGGCGGTAAGAGGGAGC, for which the ETS1 binding intensity came to 1160.

TCTTTTTATTTCCTGTGCAGTCTCGCCCACAGCACT: the ETS1 binding intensity worked out at 1030. Next, GGTGGCCGCCGGAAGTGTGACCGCGGGAGGGGAGTG: 25500. Next, CTAAACCGGAAGCCGCCCCTCTGACCGCTCTAAAAC: 5990; CCGATTTCCCCGGACGTGGTGAGACCGCGCTTCGTC: 855.
